Reference: PubChem BioAssay (NCI)
About 83,000 compounds went through this panel and 20% of them were active in at least one assay; those are over-represented in the sample as a whole.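 Compound tested at a single concentration for 48 hours in 96-well plates; a percent growth value below 10 was scored as active.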 Values without a mark were called inactive. Calls of active or inactive are those of the source.

Each compound was assayed on HCT-116 colon (assay: NCI-60 one-dose screen, 48 h (100 = growth as untreated, 0 = no growth, -100 = all killed)). Settings: 10 µM unless noted.
Experimental: Growth inhibition of the HCT-116 human tumor cell line is measured as a screen for anti-cancer activity. Cells are grown in 96 well plates and exposed to the test compound for 48 hours. Compounds are tested at a single concentration, which is 10^-5 M for most compounds. The reported endpoint is percent growth (GI% or GIPRCNT), where numbers from 0 - 100% represent growth inhibition, and numbers from -100% - 0 represent cell death. For example, a value of 40 represents 60% growth inhibition. A value of 0 means no net growth occurred over the course of the experiment. A value of -40 indicates 40% of cells at the beginning of the experiment died by the end of the experiment. A value of -100 means all cells are dead at the end of the experiment.
NCI-60 Human Tumor Cell Lines Screen was performed using the standard one-dose NCI protocol, which is described in more detail at https://dtp.cancer.gov/discovery_development/nci-60/default.htm.
Compounds with GIPRCNT values below 10 were considered active. Activity score was based on GIPRCNT using the following formula: […]
Score is 0 for GIPRCNT values of 100 or above, 50 for GIPRCNT values of 0, and 100 for GIPRCNT values of -100.

| SMILES | growth |
| --- | --- |
| CCCCCCCC/C=C\CCCCCCCCOc1ccc(CC(=O)NCC[N+]2(C)CCCC2)cc1 | 53.2% |
| COc1ccccc1-c1nc2ccc3[nH]ncc3c2c2c1CCCC2 | 64.9% |
| N#C/C(=C/C=C/c1ccccc1)S(=O)c1ccccc1 (stereo not given) | -89.6% (active) |
| CC(=O)c1ccc(Nc2nccc(-c3ccc(Cl)cc3)n2)cc1 | 62.9% |
| COc1cc(C2CC(c3cccc(Nc4ccncc4)c3)=Nc3c(N)ncnc3N2)cc(OC)c1OC (stereo not given) | 87.9% |
| CCN1C(=O)N(CC)C2C1NN=c1s/c(=C\c3ccc([N+](=O)[O-])cc3)c(=O)n12 (stereo not given) | 7.31% (active) |
| CCCCC#Cc1c(I)n(C2OC(CO[Si](C)(C)C(C)(C)C)C3OC(C)(C)OC32)c(=O)[nH]c1=O (stereo not given) | 50.2% |
| C#CCOc1cccc(Nc2c(Cl)c(CCl)nc3ccc(Oc4ccccc4)cc23)c1 | 27.2% |
| COc1cc(C2=Nc3c(N)nc(N)nc3NC(c3cccc(Nc4ccnc5cc(C(F)(F)F)ccc45)c3)C2)cc(OC)c1OC (stereo not given) | 48.9% |
| Cc1[nH]c(C(=O)Nc2ccc(C(N)=O)cc2OC(C)C)c(Cl)c1Cl | 98.3% |
| O=C1/C(=C/c2ccc(-c3ccc(Cl)cc3)o2)SC(=S)N1CCc1ccc(O)cc1 | 48.8% |
| O=C1N/C(=N/N=C(c2ccccc2)c2ccccc2)S/C1=C\c1ccc(Br)cc1 | 81.8% |
| C=CCOC(=O)C1=C(C)N(CC)C(=O)N(CC)C1c1c(Cl)n(C)c2ccccc12 (stereo not given) | 85.8% |
| CCOC(=O)c1c(C)nc2c(c1N)C(=O)C(=O)N2CCc1ccc(OC)c(OC)c1 | 38.7% |
| COC(=O)c1c(C)nc(C)c2c1C(=O)C(Br)=C(NCCCCO)C2=O | 34.3% |
| CS(=O)(=O)c1cccc(Nc2ncc3cc(-c4ccccc4Cl)ccc3n2)c1 | -5.46% (active) |
| O=C(Nc1ncc(Cc2ccccc2)s1)c1cc(-c2ccccc2)nc2ccccc12 | 95.3% |
| COc1ccc(NC(=O)c2ccc(Cl)cc2Cl)cc1 | 99.4% |
| Nc1ncc(-c2ccc3ncnc(N4CCc5cc(F)c(Cl)cc54)c3c2)cc1C=O | 36.6% |
| COc1ccc(-n2c(=O)n(-c3ccc(-c4nc5ccc(F)cc5s4)cc3)c(=O)c3cccnc32)cc1 | 91.5% |

| SMILES | growth |
| --- | --- |
| CCOC(=O)CSc1nc2sc3c(c2c(=O)n1-c1ccccc1)CCCCC3 | 97.3% |
| O=C(c1ccccc1)[C@@H](c1ccccc1)[C@]1(O)C(=O)Nc2ccccc21 | 96.6% |
| CC(=O)[C@H]1CC[C@]2(C)[C@@H]1CC[C@@H]1[C@@]3(C)C/C(=C/c4cccnc4)C(=O)C(C)(C)[C@@H]3CC[C@]12C | 33.2% |
| Cc1[nH]c(C(=O)Nc2ccccc2OC2CCNC2)c(Cl)c1Cl (stereo not given) | 42.8% |
| O=C(CNc1ncco1)Nc1ccc(S(=O)(=O)c2ccc(NC(=O)CNc3ncco3)cc2)cc1 | -80.7% (active) |
| COC(=O)c1sc(-c2ccc(C)cc2)cc1O | 96.6% |
| Cc1c2cnccc2c(C)c2c1c1cc(C(=O)O)ccc1n2C | 2.6% (active) |
| CO[C@H]1/C=C/O[C@@]2(C)Oc3c(C)c(O)c4c(O)c(c5c(nc6cc(C)ccn65)c4c3C2=O)NC(=O)/C(C)=C\C=C\[C@H](C)[C@H](O)[C@@H](C)C(O)[C@@H](C)[C@H](OC(C)=O)[C@@H]1C (stereo not given in full) | 94.9% |
| O=C(Cn1cc(CSc2nc3ccccc3o2)nn1)Nc1ccc([N+](=O)[O-])cc1 | 97.6% |
| O=C(Nc1ccccc1)Nc1ccccc1CNc1nc(Nc2ccc(OCCN3CCCC3)cc2)ncc1Cl | 45.7% |
| O=C(Nc1cccc(Cl)c1)Oc1c(Cl)c(Cl)c(Cl)c(Cl)c1Cl | 95.7% |
| COc1cccc(C(=O)Nc2cccc(NC(=O)c3ccccn3)c2)c1 | 94% |
| COc1ccc(-c2ccc(-c3ccc(C(=N)N)nc3)s2)cc1 | -60.4% (active) |
| COC(CCP(=O)(c1ccccc1)c1ccccc1)(C(=O)c1ccccc1)c1ccccc1 (stereo not given) | 45.5% |
| O=[N+]([O-])c1ccc(N/N=C\c2cc(Cl)ccc2O)nc1 | 16.7% |
| C[C@@H]1N=C(c2ccc(Cl)cc2Cl)Nc2nc3ccccn3c2C1=O | 28.1% |
| CCN1CCN(c2cc(C(=O)Nc3cccc(Nc4ccc5c(OC)cccc5n4)c3)cc(C(F)(F)F)c2)CC1 | 24.3% |
| C1=C2CCCC3=Cc4ccccc4OC23Oc2ccccc21 | 24% |
| c1ccc(-c2nc(N3CCNCC3)c3oc(-c4ccccc4)nc3n2)cc1 | -31.7% (active) |
| CCCn1cnc2c(c1=N)C(c1ccc(Cl)cc1)c1sc3c(F)cccc3c1O2 (stereo not given) | 57.8% |
